Source: PubChem BioAssay
HCV inh: qHTS Assay for Inhibitors of Hepatitis C Virus (HCV). 340,000 compounds, 3.4% hits. Potency, µM (top dose mostly 41.8 µM), without a hit: top-dose activity change, negative = inhibition, usual class: inhibitors. Huh7.5.1 HCVcc-Cre infection, luciferase reporter, 44 h. AID 651820, 2012
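Compounds are dispensed onto cells plated 4 h earlier at 1,000 per well, with HCVcc-Cre virus (about 0.5 moi) added next. Following 44 h of culture, luminescent signal is measured for 15 sec after 15 min with substrate at room temperature.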
Marburg entry inh: qHTS for inhibitors of binding or entry into cells for Marburg Virus | Marburg virus pseudotyped entry inhibition, cell reporter | Potency, µM (doses to about 37.8 µM), for the others: at the highest dose activity change, negative = inhibition, most hits filed as inhibitors | 300,000 compounds, 1.8% hits | AID 540276, 2011; calls by dose curve; tested in HEK293 cells
LASV entry inh: qHTS for Inhibitors of binding or entry into cells for Lassa Virus. Lassa virus pseudotype entry inhibition, cell reporter. Potency, µM (highest dose often 37.9 µM), for the others: at the top dose activity change, negative = inhibition, most hits filed as inhibitors. 300,000 compounds, 1.2% hits. AID 540256, 2011; calls by dose curve; tested in HEK293 cells; also: nearly all actives have a fitted effect of over 50% in size
RE007 growth inh: qHTS Assay for Inhibitors of the HIV-1 protein Vpr; Potency, µM (highest dose often 92.2 µM), without a hit: at the top dose activity change, negative = less growth, hits mostly inhibitors; S. pombe RE007 Vpr strain, BacTiter-Glo ATP luminescence, 24 h; 360,000 compounds, 0.21% hits; AID 651644, 2012; active = well fitted falling curve with a large enough effect; inconclusive = small, poorly fitted or top-dose-only effect; inactive = no such curve, though single readings can be large or run the other way; also: nearly all actives have a fitted effect of over 50% in size
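Fission yeast RE007 carrying one integrated HIV-1 vpr copy, seeded at OD 0.01 in PMG+AL medium with 23 nL pinned compound. Grown 24 h at 30 degrees; viability read by BacTiter-Glo luminescence after 5 min.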
Sm TGR block: qHTS Assay for the Inhibitors of Schistosoma Mansoni Peroxiredoxins; Schistosoma mansoni thioredoxin glutathione reductase (TGR), Q962Y6; Potency, µM (titrated, usually from 114 µM), without a hit: at the top dose activity change, negative = inhibition, most hits filed as inhibitors; purified TGR, DTNB reduction, TNB absorbance 405 nm; 360,000 compounds, 3% hits; AID 485364, 2010; also: nearly all actives have a fitted effect of over 60% in size
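First, TGR (20 nM dispensed) and NADPH were mixed with compound. Second, a 15 min room-temperature incubation followed. Third, further NADPH and then DTNB were added to start the reaction. Finally, TNB absorbance was monitored kinetically.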
FMDV antiviral: High Throughput Screening for Foot and Mouth Disease Virus Antivirals; AID 1159524, 2015; FMDV antiviral cell-based qHTS; Potency, µM (doses to about 57.9 µM), without a hit: at the top dose activity change, negative = inhibition, actives largely listed as inhibitors; 410,000 compounds, 1.2% hits; calls by dose curve; tested in HEK293T cells; also: read-out not given here; nearly all actives have a fitted effect of over 45% in size
Numbers without * were called inactive; ? = inconclusive; . = no result shown; [ ] = remark or other dose. This is a sample that favours compounds with a hit; in the whole collection about 7.2% have one here. Unless noted, calls follow the shape of the dose curve; as a rule, active = well fitted curve in the direction sought with a large enough effect; inconclusive = small, poorly fitted or top-dose-only effect, or another doubt; inactive = no such curve, though single readings can be large; an effect the other way counts as inactive or inconclusive. % is scaled to controls: 0 for no effect and ±100 for the full control effect; potency is read from the fitted curve at half-maximal effect.

SMILES	HCV inh	Marburg entry inh	LASV entry inh	RE007 growth inh	Sm TGR block	FMDV antiviral
O=C(NCC1CC1)c1ccc(Nc2nc3ccc(Br)cc3[nH]2)cc1	?	.	.	-6.7%	3.55µM*	-20.4%
COc1cc(OC)c(NC(=O)c2cc3ccccc3cc2O)cc1Cl	31.6µM*	?	?	?	.	-17.2%
N#Cc1ccc(Oc2ncccn2)cc1	-9.0%	-1.9%[46.1 µM]	-3.5%[46.1 µM]	-7.8%	.	6.3%
O=C(Nc1ccncc1)Nc1cccc(Cl)c1Cl	6.31µM*	.	.	6.6%	-24.3%	?
COc1ccc(OC)c(-c2csc(N(Cc3ccco3)C(=O)c3ccco3)n2)c1	?	?	?	11.3%	-12.1%	-26.1%
O=S(=O)(c1ccc(Br)cc1)c1nnn2c1nc(NCc1ccc3c(c1)OCO3)c1sccc12	.	.	12.8%[46.1 µM]	.	1.0%	-15.5%
O=C(NC1CC1)[C@@H]1C[C@@H](Sc2nc3ccccc3[nH]2)CN1CC1CCCCC1	.	.	.	.	.	-9.8%
CN1CCN(c2nc(C#N)cc(-c3ccccc3)n2)CC1	10µM*	-0.4%	1.1%	-7.4%	-5.2%	-16.3%
CCOC(=O)C1=C(C)N(c2ccc(C)cc2)C(=O)/C1=C\c1ccc(O)c(OC)c1	-18.8%	.	.	-14.3%	3.16µM*	?
Cc1cccc(C)c1-n1nnnc1C(c1cc2ccccc2o1)N1CCC(n2c(=O)[nH]c3ccccc32)CC1 (centres undefined)	.	.	.	-3.6%	.	10µM*
CCOc1cc(CNC(=O)c2ccc3nc(CCc4ccccc4)oc3c2)ccc1OC	.	.	?	.	1.4%	-15.1%
CC(=O)Nc1cccc(-c2ccnc3c2CC(C(=O)NCCN(C)C)O3)c1 (centres undefined)	.	.	.	-3.9%	.	-1.3%
N#C/C(=C\c1ccc(O)c(O)c1)S(=O)(=O)c1ccccc1	6.5%	-34.3%	4.0%	-3.5%	44.7µM*	6.0%
Cn1cc(CN2CCCC(CNC(=O)c3ccc4c(c3)OCO4)C2)c2ccccc21 (centres undefined)	-11.3%	7.94µM*	17.6%[46.1 µM]	-21.0%	5.2%	-2.2%
Cc1cccc(C)c1OCCn1nc(C(=O)O)c2ccccc2c1=O	1.3%	10µM*	6.31µM*	-3.2%	-18.1%	?
O=C(CN1CCN(c2cccc(C(F)(F)F)c2)CC1)Nc1cccc(C(F)(F)F)c1	10.7%	8.6%	7.7%	8.0%	-7.1%	-18.6%
COc1ccc(C(c2nnnn2CCc2ccccc2)N2CCN(C)CC2)cc1OC (centres undefined)	-6.4%	-7.7%	7.8%	8.7%	89.1µM*	3.5%
COc1cccc(Nc2c3c(nc4nncn24)CCC3)c1	.	-23.3%[46.1 µM]	-11.6%[46.1 µM]	.	-4.0%	3.6%
COc1cccc(N2CCN(C(=O)c3ccc4c(=O)n(CCc5ccccc5)c(=O)[nH]c4c3)CC2)c1	.	0.8%[46.1 µM]	12.3%[46.1 µM]	.	-19.2%	20µM*
CN(C)c1ccc(-c2nc(-c3ccco3)no2)cc1[N+](=O)[O-]	.	-18.7%[46.1 µM]	-1.1%[46.1 µM]	.	-16.0%	-44.9%
COc1ccc(S(=O)(=O)N2CCN(c3cc(-c4ccccc4)nc4ncnn34)CC2)cc1	10µM*	?	?	0.0%	4.0%	?
CN1CCN(CCOc2ccc(-c3ccccc3)cc2)CC1	?	.	.	-2.7%	-13.0%	18.9%
Cc1ccc2c(c1)-c1c(cnn1CC(=O)N1CCN(c3ccccc3F)CC1)CO2	.	-10.8%[46.1 µM]	.	.	12.6%	-17.8%
CCOc1ccc(C(=O)Nc2cccc(NC(=O)c3ccco3)c2)cc1Cl	.	.	-6.3%[46.1 µM]	.	-4.1%	-13.5%
